Data taken from PubChem BioAssay (NCATS).
Records with an inconclusive call do not appear. Activity calls are given as the source filed them. Unless noted, calls come from the whole dose curve; as a rule, active = well fitted curve in the direction sought with a large enough effect; inconclusive = small, poorly fitted or top-dose-only effect, or another doubt; inactive = no such curve, though single readings can be large; an effect the other way counts as inactive or inconclusive.

What was measured:
[1] = Cytometric Cell-Based qHTS for Inhibitors of the mTORC1 Signaling Pathway in MEF (Tsc2-/-, p53-/-) Cells (AID 2660); note: potency is the fitted concentration of half-maximal effect
How it was run: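 Cells are plated, treated with compound for 24 hrs at 37 degree Celsius, then fixed, blocked and immunostained for phospho-rpS6 Ser235/236. Propidium iodide counterstain follows. Per-well % positive cells is derived from the PI-normalized phospho-S6 signal.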

[2] = High Content Imaging Cell-Based qHTS for Inhibitors of the mTORC1 Signaling Pathway in MEF Cells (AID 2667); note: potency is the fitted concentration of half-maximal effect
How it was run: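 Immunofluorescence for rpS6 phosphorylation in MEFs of Tsc2-/-, p53-/- background rescued with WT Tsc2. Compound exposure lasted 24 hrs. Inhibition was scored against rapamycin-treated control wells.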

[3] = Cytometry Cell-Based qHTS for Inhibitors of the mTORC1 Signaling Pathway in MEF cells (AID 2668);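 note: Tsc2-/- p53-/- mouse embryonic fibroblasts stably re-expressing wild-type Tsc2; percent cells positive for phospho-rpS6 Ser235/236 relative to propidium iodide stain; series mostly up to about 38 µM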
How it was run: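 Pathway inhibition in WT Tsc2-rescued Tsc2-/-, p53-/- MEFs is measured as the Alexa-488 phospho-rpS6 to propidium iodide intensity ratio after 24 hrs of compound at 37 degree Celsius. PI-stained cell number gives viability.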

[4] = Validation screen for inhibitors of Lassa infection (AID 463096; calls by dose curve)
[5] = Validation screen for small molecules that induce DNA re-replication in MCF 10A normal breast cells (AID 463097); note: nearly all actives have a fitted effect of over 60% in size; note: potency is the fitted concentration of half-maximal effect
How it was run: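 DNA re-replication was detected as a rise in nuclei with elevated Hoechst fluorescence after a 48 hr compound exposure of MCF 10A cells at 37 C.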

[6] = molecular target: Ubiquitin carboxyl-terminal hydrolase 2 (Homo sapiens) (UniProt O75604); test: qHTS Validation Assay for Inhibitors of Ubiquitin-specific Protease USP2a Using CHOP2 as the Reporter (AID 463106)
How it was run: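 10nM USP2 core + cpd, 30min RT; add 25nM Ub-CHOP2/25nM substrate; 60min RT; FI 485/531nm. Buffer Tris pH 8.0, CaCl2, BME, CHAPS. Norm. to NEM = 100% inhibition; time-zero read flags fluorescent artifacts.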

[7] = molecular target: DNA polymerase III PolC-type (Bacillus subtilis (strain 168)) (UniProt P13267); test: qHTS Validation Assay for the Inhibitors of DNA Replication in Gram-Positive Bacteria (AID 485295);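 note: reconstituted holoenzyme with PolC plus beta clamp SSB and primase; PicoGreen fluorescence of double-stranded DNA made on primed circular M13 template; series mostly up to about 57 µM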
How it was run: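 Primed replication of single-stranded M13Gori by a four-protein B. subtilis holoenzyme is measured at room temperature. Double-stranded product is quantified by PicoGreen fluorescence after an EDTA stop; inhibition is scaled between DMSO and EDTA controls.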

[8] = molecular target: Tumor susceptibility gene 101 protein (Homo sapiens) (UniProt Q99816); test: qHTS Validation Assay for Iinhibitors of HIV-1 Budding by Blocking the Interaction of PTAP/TSG101 (AID 485342; calls by dose curve)
How it was run: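 Fluorescence anisotropy measured PTAP-Tsg101 interaction. Final concentrations were 10 uM protein domain and 50 nM labeled peptide, equilibrated 20 min at room temperature.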

[9] = qHTS Validation Assay to Find Inhibitors of Chronic Active B-Cell Receptor Signaling (AID 485345; active = well fitted curve in the direction sought with a large enough effect in the main read-out, with a control signal flat, not every such curve was filed as active)
How it was run: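 Read-out: ratio of filter-corrected green (IkappaBalpha fusion) to red (native) luciferase signal in doxycycline-induced TMD8 cells after 4 h at 37C. Titration spanned 46 uM–3 nM; Data were normalised to basal cells and 10 uM MG-132 wells.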

[10] = molecular target: Beta-2 adrenergic receptor (Homo sapiens) (UniProt P07550); test: qHTS validation assay of beta-arrestin-biased ligands of beta2-adrenergic receptor (AID 485366)
How it was run: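 Values derive from curve-fitted %Activity of a luminescent beta-arrestin recruitment reporter; compounds tested up to 46 microM on Tango cells for 18 hr at 37 degrees C, 5% CO2.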

[11] = molecular target: ATP-dependent 6-phosphofructokinase (Trypanosoma brucei brucei) (UniProt O15648); test: qHTS Validation Assay to Find Inhibitors of T. brucei phosphofructokinase (AID 485368); note: potency is the fitted concentration of half-maximal effect
How it was run: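 Enzyme reaction in triethanolamine buffer pH 8.0 with 5 mM MgCl2, 0.01% Tween20 and 0.1% BSA; PFK 1.25 nM, F6P 0.5 mM, ATP 0.1 mM, 45 min RT. ADP quantified by ADP-Glo.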

[12] = Quantitative high throughput screen for delayed death inhibitors of the malarial parasite plastid, 96 hour incubation (AID 488745); note: nearly all actives have a fitted effect of over 70% in size; note: potency is the fitted concentration of half-maximal effect
How it was run: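 Infected erythrocytes were added to compound in Albumax-supplemented RPMI 1640 at 0.1% parasitemia and 2% hematocrit (final), incubated 96 h at 37 C under 5% CO2, then luciferase reagent was added and luminescence measured.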

[13] = Quantitative high throughput screen for delayed death inhibitors of the malarial parasite plastid, 48 hour incubation (AID 488752); note: nearly all actives have a fitted effect of over 65% in size; note: potency is the fitted concentration of half-maximal effect
How it was run: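 Readout is firefly luciferase luminescence from a reporter integrated into the parasite genome, with lower signal taken as inhibited growth. Infected red cells (0.1% parasitemia, 2% hematocrit final) are cultured with compound for one 48 h cycle at 37 C.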

[14] = molecular target: Thioredoxin reductase 1, cytoplasmic (Rattus norvegicus) (UniProt O89049); test: qHTS Assay for Inhibitors of Mammalian Selenoprotein Thioredoxin Reductase 1 (TrxR1) (AID 488773); conditions: Potency: inhibition; note: nearly all actives have a fitted effect of over 40% in size; note: potency is the fitted concentration of half-maximal effect
How it was run: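 Steps: enzyme (90 nM) plus NADPH (400 uM final), 5 min at ~22 deg C; compound added, 15 min; selenite (400 uM final) added; fluorescence followed for 8 min. Concentration-response curves derived from the normalized delta values.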

[15] = molecular target: Flap endonuclease 1 (Homo sapiens) (UniProt P39748); test: qHTS Validation Assay for the Inhibitors of Human Flap endonuclease 1 (FEN1) (AID 488816); note: potency is the fitted concentration of half-maximal effect
How it was run: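 Readings taken at 0 and 15 min after starting the reaction with 50 nM (final) substrate supplied the signal. Compounds had first sat with 10 nM FEN1 reagent for 15 min at room temperature. Values come from Hill-equation concentration-response fits.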

[16] = molecular target: Thioredoxin reductase 1, cytoplasmic (Rattus norvegicus) (UniProt O89049); test: qHTS Assay for Substrates of Mammalian Selenoprotein Thioredoxin Reductase 1 (TrxR1) (AID 488772);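 note: NADPH fluorescence in the first read after selenite addition and not the 8 min delta; series mostly up to about 57 µM; a drop in NADPH fluorescence below the no-compound background marks a TrxR1 substrate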
How it was run: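 Quantitative HTS in Tris-HCl buffer at pH 7.5 with EDTA and Tween-20, using rat TrxR1, 400 uM NADPH and 400 uM selenite (final). A fall in initial NADPH fluorescence relative to background marked substrate behaviour.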

[17] = molecular target: M-phase phosphoprotein 8 (Homo sapiens) (UniProt Q99549); test: qHTS Validation Assay for Inhibitors for MPP8 Chromodomain Interactions with Methylated Histone Tails (AID 488949);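 note: AlphaScreen signal from MPP8 chromodomain bound to biotinylated H3K9me3 peptide; top concentration of the series differs between compounds; nearly all actives have a fitted effect of over 55% in size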
How it was run: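 Disruption of the preformed MPP8–trimethyl-H3K9 peptide complex (both 50 nM, 30 min, RT) is measured after 30 min compound exposure, using AlphaScreen proximity beads; aurintricarboxylic acid titration serves as plate control.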

[18] = High Content Imaging Cell-Based qHTS for Inhibitors of the mTORC1 Signaling Pathway in MEF (Tsc2-/-, p53-/-) Cells (AID 2666);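 note: percent of cells scored positive for phospho-rpS6 Ser235/236 immunostaining by imaging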; note: potency is the fitted concentration of half-maximal effect
How it was run: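 Cells were plated, dosed with compound after 24 hrs, and incubated another 24 hrs at 37 degree Celsius. Fixed cells were immunostained for phospho-rpS6 Ser235/236 and counterstained, and the normalized signal was scored as % active cells against rapamycin and DMSO controls.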

Measured: Potency

Sequence of Thioredoxin reductase 1, cytoplasmic (Rattus norvegicus) (O89049 whole entry, looked up): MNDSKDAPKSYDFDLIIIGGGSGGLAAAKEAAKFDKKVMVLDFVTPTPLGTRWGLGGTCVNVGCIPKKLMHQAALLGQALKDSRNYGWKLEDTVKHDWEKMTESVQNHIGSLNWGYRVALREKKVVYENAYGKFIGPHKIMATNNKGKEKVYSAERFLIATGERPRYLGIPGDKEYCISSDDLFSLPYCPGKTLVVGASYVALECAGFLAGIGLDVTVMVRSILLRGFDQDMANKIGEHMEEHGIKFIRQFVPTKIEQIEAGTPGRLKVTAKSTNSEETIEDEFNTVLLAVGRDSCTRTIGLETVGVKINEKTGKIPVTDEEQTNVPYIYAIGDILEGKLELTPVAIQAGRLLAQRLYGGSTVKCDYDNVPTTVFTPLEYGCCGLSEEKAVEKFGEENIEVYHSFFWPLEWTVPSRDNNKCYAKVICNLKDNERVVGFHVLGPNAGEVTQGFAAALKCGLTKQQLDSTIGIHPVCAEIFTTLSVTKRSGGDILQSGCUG
Sequence of Beta-2 adrenergic receptor (Homo sapiens) (P07550 whole entry, looked up): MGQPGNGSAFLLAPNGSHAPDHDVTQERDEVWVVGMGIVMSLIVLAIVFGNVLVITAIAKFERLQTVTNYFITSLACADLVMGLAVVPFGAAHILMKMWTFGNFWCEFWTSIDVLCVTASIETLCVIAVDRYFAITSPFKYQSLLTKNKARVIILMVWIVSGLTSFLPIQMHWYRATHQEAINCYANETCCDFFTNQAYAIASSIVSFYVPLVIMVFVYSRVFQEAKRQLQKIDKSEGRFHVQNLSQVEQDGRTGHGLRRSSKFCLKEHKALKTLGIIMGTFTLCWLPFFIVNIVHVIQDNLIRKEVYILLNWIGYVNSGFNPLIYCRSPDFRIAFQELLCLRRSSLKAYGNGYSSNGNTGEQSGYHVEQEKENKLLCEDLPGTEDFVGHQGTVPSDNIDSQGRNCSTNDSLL
Sequence of Tumor susceptibility gene 101 protein (Homo sapiens) (Q99816 whole entry, looked up, the tested form may be a part): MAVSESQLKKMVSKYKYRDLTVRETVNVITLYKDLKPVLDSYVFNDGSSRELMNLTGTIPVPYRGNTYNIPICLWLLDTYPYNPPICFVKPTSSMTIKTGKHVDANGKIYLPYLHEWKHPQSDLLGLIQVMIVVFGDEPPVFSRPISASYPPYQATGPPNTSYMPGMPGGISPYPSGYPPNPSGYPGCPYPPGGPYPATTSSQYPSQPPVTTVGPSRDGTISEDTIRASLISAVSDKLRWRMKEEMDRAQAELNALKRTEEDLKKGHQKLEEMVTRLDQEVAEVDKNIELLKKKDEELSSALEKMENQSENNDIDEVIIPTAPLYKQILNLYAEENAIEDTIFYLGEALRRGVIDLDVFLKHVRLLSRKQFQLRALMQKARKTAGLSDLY
Sequence of ATP-dependent 6-phosphofructokinase (Trypanosoma brucei brucei) (O15648 whole entry, looked up): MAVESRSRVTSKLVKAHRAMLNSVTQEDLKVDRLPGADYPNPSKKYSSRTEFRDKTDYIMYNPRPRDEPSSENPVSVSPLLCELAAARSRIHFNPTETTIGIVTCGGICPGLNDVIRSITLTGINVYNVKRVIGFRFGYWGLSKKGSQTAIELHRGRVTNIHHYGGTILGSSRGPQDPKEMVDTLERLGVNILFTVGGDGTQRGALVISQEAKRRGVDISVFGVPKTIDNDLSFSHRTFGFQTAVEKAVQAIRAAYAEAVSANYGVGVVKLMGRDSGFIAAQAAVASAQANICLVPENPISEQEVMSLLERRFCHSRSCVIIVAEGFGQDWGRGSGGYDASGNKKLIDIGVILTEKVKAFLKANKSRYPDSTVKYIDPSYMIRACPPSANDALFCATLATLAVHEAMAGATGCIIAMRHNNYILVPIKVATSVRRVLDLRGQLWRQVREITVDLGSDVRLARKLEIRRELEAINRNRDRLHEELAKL
Sequence of DNA polymerase III PolC-type (Bacillus subtilis (strain 168)) (P13267 whole entry, looked up): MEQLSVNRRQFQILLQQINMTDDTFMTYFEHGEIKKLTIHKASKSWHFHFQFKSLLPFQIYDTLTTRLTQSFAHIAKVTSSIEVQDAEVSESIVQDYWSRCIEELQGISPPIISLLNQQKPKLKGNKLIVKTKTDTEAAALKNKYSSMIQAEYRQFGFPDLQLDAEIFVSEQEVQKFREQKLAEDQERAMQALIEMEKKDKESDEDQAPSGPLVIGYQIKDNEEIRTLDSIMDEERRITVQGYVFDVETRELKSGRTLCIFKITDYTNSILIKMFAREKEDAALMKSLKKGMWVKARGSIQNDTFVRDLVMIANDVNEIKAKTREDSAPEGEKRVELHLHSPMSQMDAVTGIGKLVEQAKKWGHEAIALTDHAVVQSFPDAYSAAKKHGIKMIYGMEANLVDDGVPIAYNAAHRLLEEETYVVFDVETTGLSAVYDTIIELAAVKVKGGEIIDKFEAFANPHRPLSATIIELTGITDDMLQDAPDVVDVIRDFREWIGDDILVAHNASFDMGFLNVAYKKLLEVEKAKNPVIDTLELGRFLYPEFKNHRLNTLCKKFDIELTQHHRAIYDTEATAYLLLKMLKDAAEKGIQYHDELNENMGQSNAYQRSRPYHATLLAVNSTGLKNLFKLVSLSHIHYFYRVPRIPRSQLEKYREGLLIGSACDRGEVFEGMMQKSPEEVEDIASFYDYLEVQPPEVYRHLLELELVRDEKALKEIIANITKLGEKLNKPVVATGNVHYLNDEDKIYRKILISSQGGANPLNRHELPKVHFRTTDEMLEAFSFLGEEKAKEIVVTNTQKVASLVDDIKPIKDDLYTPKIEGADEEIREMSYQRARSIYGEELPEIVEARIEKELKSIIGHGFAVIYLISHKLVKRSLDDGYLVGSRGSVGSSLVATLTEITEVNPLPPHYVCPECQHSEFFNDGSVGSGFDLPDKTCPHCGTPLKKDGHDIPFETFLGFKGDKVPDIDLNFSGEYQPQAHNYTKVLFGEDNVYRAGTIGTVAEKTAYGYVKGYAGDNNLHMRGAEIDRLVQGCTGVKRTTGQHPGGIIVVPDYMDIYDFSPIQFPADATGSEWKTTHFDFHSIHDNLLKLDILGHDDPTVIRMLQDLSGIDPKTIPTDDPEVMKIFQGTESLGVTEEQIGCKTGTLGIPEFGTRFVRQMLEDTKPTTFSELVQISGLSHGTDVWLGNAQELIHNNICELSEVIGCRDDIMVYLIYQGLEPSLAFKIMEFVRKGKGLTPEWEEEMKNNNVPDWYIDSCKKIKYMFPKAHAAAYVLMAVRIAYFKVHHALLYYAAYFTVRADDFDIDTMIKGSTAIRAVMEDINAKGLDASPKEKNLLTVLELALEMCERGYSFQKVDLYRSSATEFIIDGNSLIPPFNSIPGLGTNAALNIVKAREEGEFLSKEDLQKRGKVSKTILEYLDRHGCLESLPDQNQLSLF
Sequence of Ubiquitin carboxyl-terminal hydrolase 2 (Homo sapiens) (O75604 whole entry, looked up): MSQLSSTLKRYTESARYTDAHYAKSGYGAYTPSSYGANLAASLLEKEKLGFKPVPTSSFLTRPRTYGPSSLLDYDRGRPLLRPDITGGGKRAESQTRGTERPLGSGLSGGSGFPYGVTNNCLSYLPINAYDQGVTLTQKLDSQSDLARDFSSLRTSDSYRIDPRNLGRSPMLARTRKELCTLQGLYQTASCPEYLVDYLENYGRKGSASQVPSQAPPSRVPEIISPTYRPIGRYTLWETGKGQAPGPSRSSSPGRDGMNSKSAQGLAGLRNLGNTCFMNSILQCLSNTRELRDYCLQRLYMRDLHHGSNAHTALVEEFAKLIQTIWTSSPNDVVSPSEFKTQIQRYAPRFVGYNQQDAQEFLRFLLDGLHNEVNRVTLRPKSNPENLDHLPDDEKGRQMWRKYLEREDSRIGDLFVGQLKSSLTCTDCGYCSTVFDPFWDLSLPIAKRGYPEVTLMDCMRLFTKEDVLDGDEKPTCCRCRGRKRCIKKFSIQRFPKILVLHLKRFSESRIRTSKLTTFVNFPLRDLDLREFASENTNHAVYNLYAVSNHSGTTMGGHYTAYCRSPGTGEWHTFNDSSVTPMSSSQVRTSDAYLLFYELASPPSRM
Sequence of M-phase phosphoprotein 8 (Homo sapiens) (Q99549 whole entry, looked up): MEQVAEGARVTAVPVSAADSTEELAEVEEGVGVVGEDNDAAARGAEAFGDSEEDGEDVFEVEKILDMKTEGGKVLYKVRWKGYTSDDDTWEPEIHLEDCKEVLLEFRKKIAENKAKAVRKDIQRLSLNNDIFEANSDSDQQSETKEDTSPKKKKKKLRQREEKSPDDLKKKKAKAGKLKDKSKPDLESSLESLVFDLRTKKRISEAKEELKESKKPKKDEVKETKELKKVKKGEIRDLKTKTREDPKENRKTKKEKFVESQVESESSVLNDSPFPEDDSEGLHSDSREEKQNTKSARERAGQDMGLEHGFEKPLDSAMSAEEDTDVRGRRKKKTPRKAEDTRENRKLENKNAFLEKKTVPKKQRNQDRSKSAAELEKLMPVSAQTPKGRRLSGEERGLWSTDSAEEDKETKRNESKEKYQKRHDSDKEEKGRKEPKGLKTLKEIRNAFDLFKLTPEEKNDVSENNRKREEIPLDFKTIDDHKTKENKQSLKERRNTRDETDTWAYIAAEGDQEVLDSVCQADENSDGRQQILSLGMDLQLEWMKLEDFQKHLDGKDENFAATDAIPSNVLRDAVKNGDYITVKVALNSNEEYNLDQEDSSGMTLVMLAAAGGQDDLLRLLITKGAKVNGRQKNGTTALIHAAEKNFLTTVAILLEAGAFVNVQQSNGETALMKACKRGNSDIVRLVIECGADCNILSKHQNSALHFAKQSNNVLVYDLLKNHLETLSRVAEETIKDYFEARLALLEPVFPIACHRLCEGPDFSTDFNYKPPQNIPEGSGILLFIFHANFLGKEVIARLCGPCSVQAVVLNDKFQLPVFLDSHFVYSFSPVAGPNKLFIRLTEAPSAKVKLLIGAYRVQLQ

NC(N)=NOCC[C@H](N)C(=O)O
not listed: [16] | [17] | [18]
inactive: all other assays above

NC(C(=O)O)c1cc(=O)[nH]o1 (stereo not given)
not listed: [5] | [8] | [12] | [15] | [18]
inactive: all other assays above

C[N+]1(C)CCN(c2ccccc2)CC1
not listed: [8] | [9] | [11] | [12] | [16] | [17] | [18]
inactive: all other assays above

CC(N)[C@H](O)c1ccc(O)c(O)c1 (stereo not given in full)
active: [11] 5.36 µM | [14] 11.9 µM | [15] 2.67 µM
not listed: [2] | [3] | [6] | [12] | [16] | [17]
inactive: all other assays above

C[C@H](N)CN1CCc2ccc(Br)cc21
inactive: [1] | [2] | [3] | [5] | [6] | [7] | [10] | [13] | [16]

NC(=O)c1cc(N2CC2)c([N+](=O)[O-])cc1[N+](=O)[O-]
not listed: [6] | [8] | [14] | [17] | [18]
inactive: all other assays above

CC1(C(=O)O)C2CCC(O2)C1(C)C(=O)O (stereo not given)
active: [1] 13.1 µM | [18] 18.5 µM | [2] 3.69 µM | [13] 5.22 µM
not listed: [3] | [4] | [5] | [9] | [12]
inactive: all other assays above

CP(=O)(O)C1=CCNCC1
not listed: [6] | [8] | [11] | [18]
inactive: all other assays above

OC1CCCCC1N1CCC(c2ccccc2)CC1 (stereo not given)
not listed: [4] | [12] | [14] | [15] | [18]
inactive: all other assays above

COc1ccc(OC)c(C(O)C(C)N)c1 (stereo not given)
not listed: [5] | [6] | [11] | [12] | [14] | [18]
inactive: all other assays above

CO[C@H]1CC=C2CCN3CCC4=C(CC(=O)OC4)[C@]23C1
not listed: [5] | [8] | [13] | [14] | [15] | [18]
inactive: all other assays above

NNC(N)=O
not listed: [6] | [14] | [16] | [18]
inactive: all other assays above

Clc1ccc(N2CC3CCC(C2)N3)nn1
not listed: [8] | [12] | [18]
inactive: all other assays above

O=C1C=CC(=O)C=C1
not listed: [11] | [12] | [15] | [16] | [18]
inactive: all other assays above

OCc1cnc[nH]1
not listed: [11] | [12] | [13] | [14] | [15] | [18]
inactive: all other assays above

CCCN(CCC)C1Cc2cc(OC)c(OC)cc2C1
not listed: [5] | [6] | [11] | [16] | [17] | [18]
inactive: all other assays above

COc1cc(CC(C)N)c(OC)cc1I (stereo not given)
not listed: [5] | [12] | [15] | [17] | [18]
inactive: all other assays above

COc1ccc2c(c1)c(CCN1CCOCC1)c(C)n2C(=O)c1cccc(Cl)c1Cl
inactive: [1] | [18] | [2] | [7] | [10] | [11] | [16] | [14]

O=S1(=O)N(CCN2CC=C(c3c[nH]c4cc(F)ccc34)CC2)c2cccc3c2N1CCC3
inactive: [1] | [2] | [3] | [4] | [7] | [9] | [10]
active: [5] 14.1 µM | [12] 0.465 µM | [13] 1.47 µM

CN1CC[C@@]2(C)c3cc(O)ccc3N(C)C12 (stereo not given in full)
active: [13] 14.7 µM
not listed: [3] | [4] | [5] | [8] | [11] | [12] | [14]
inactive: all other assays above
